Shown are actives, neighbours in structure and some others; about 1.5% of the full set was active somewhere.
MCL1 BIM primary = MCL1-BIM-BH3 interaction inhibition (human) | Q07820 | GST-MCL1 / FITC-Bim-BH3 fluorescence polarization | inhibition, % at 10.9 µM | 320,000 tested, 0.68% active | AID 2057;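 active = inhibition above the mean inhibition of all tested compounds plus 3 SD, set per campaign, cut at about 40% in these data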;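 note: 0% = DMSO wells and 100% = unlabeled Bim-BH3 peptide control; higher means more loss of mP so more displacement of Bim peptide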
Bcl-xL primary = blocks human Bcl-xL binding to Bim BH3 peptide; Q07817; GST-Bcl-xL / FITC-Bim BH3 peptide fluorescence polarization; inhibition, % at 10.9 µM; 320,000 tested, 0.7% active; AID 2129;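 active = inhibition above the mean of all tested compounds plus 3 SD, cutoff set per campaign, cut at about 30% in these data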;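 note: 0% = DMSO wells and 100% = unlabeled Bim-BH3 peptide competitor; inhibitors lower millipolarization by displacing the labeled peptide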
Target sequence (Q07817 whole entry, looked up): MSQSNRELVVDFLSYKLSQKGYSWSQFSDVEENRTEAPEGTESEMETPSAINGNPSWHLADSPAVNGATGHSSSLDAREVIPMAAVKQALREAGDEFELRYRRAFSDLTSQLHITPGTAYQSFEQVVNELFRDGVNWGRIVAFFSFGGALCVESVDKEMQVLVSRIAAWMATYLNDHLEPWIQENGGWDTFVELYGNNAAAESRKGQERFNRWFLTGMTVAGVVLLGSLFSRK
MEX-5 binding = C. elegans MEX-5 TCR-2 RNA binding activity | 300,000 tested, 0.38% active | MEX-5/FITC-TCR2 RNA binding, fluorescence polarization; hits give low values | activity score (negative = inhibition of binding), % at 10 µM | Q9XUB2;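 active = inhibition past about -25% in most replicates, and total fluorescence under double the plate's negative control median, limit read from the data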;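 note: 0% = DMSO and -100% = 5 µM competing unlabeled TCR2 RNA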
Target sequence (Q9XUB2 whole entry, looked up): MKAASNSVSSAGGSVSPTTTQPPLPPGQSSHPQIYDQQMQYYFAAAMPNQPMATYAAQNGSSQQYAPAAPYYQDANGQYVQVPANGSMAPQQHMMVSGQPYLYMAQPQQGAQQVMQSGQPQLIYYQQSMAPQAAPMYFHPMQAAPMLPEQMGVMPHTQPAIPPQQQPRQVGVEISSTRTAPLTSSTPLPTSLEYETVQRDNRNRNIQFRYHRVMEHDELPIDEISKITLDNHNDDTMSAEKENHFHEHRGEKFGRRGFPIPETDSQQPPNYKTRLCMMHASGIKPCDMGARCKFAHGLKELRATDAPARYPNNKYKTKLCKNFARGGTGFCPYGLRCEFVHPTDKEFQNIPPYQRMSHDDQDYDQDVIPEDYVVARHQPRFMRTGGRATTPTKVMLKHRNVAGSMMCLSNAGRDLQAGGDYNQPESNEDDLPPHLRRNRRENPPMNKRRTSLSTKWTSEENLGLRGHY
E coli Lon inh = E. coli protease La inhibition | P0A9M0 | purified E. coli Lon protease, fluorescence polarization | inhibition, % at 7.94 µM | 360,000 tested, 0.42% active | AID 602123; in the data active = inhibition above about 13%, passing the limit was not always enough;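 note: 0% = enzyme with probe and DMSO and 100% = no enzyme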
GLD-1 TGE inh = GLD-1-TGE RNA interaction inhibition (C. elegans); inhibition, % at 5.96 µM; 320,000 tested, 0.44% active; Q17339; AID 2280; purified GLD-1 + fluorescein TGE RNA, fluorescence polarization;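 active = percent inhibition above a per-plate cutoff, the plate mean of test compounds plus 3 SD, cut at about 30% in these data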;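 note: 0% = DMSO wells with GLD-1 and probe and 100% = wells lacking GLD-1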
EBV gp42 inh = inhibitors of Epstein-Barr virus glycoprotein 42 | Q1HVG2 | Fluorescence polarization binding assay, mP read-out | inhibition, % (tested at 21.74 µM) | 220,000 tested, 0.42% active | AID 1085; in the data active = inhibition above about 50%
E coli Lon conf = E. coli Lon inhibition confirmation; shares compounds with E coli Lon inh; purified E. coli Lon, fluorescence polarization; inhibition, % at 7.94 µM; 1,400 tested, 31% active; AID 602230; in the data active = inhibition above about 16%;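 note: 0% = enzyme with probe and DMSO and 100% = no enzyme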
Numbers without * were called inactive; . = no result shown; + = active, no number.

SMILES | MCL1 BIM primary | Bcl-xL primary | MEX-5 binding | E coli Lon inh | GLD-1 TGE inh | EBV gp42 inh | E coli Lon conf
O=C(OCc1nnc(-c2ccccc2)o1)c1cccc(S(=O)(=O)N2CCOCC2)c1 | 2.3 | 1.9 | -1.5 | -7.3 | 3.1 | . | .
CC1=C(C(=O)c2ccccc2)C(c2cccc([N+](=O)[O-])c2)NC(=S)N1 (stereo not drawn) | 5.2 | 0.0 | -2.1 | 26.4* | -2.0 | -5.4 | 1.0
COc1ccc(N2CC(C(=O)N[C@@H](CC(C)C)C(=O)NC3CCCCC3)CC2=O)cc1 (stereo partly drawn) | 9.9 | 2.9 | 0.5 | -9.8 | 8.6 | . | .
Cc1cc(NC(=O)c2coc(=O)c(Br)c2)ccc1C(C)C | 3.2 | 3.7 | 1.4 | 24.3* | 1.0 | -4.0 | 18.9*
CC(C)c1nnc(N2C(=O)C(O)=C(C(=O)c3cccs3)C2c2ccccc2)s1 (stereo not drawn) | . | . | -65.9* | 34.0* | . | 126.3* | 80.3*
CCOC(=O)C1CCN(C(=O)CCc2nnc3ccc(N4CCN(C)CC4)nn23)CC1 | 4.6 | 2.7 | 0.4 | -11.3 | 9.1 | . | .
COc1ccc(-n2c(Cc3cc(=O)[nH]c(=O)[nH]3)nnc2SCC(=O)NC2CCCC2)cc1 | 10.2 | 7.7 | -2.0 | 5.7 | 17.2 | 6.1 | .
CC(=O)Nc1cc(-c2ccccc2N(C)C)cn2c(-c3ccc(S(C)(=O)=O)cc3)cnc12 | . | . | . | + | . | . | 55.1*
CCNC(=O)c1c(C)nc2ccccn12 | 5.9 | 5.6 | 2.3 | 16.0* | 3.4 | -5.8 | -2.8
CC(C)CCCNc1nc(N2CCOCC2)nc(N2CCOCC2)n1 | 1.5 | 1.5 | -1.5 | 83.9* | 5.1 | 4.4 | 2.3
O=C(COC(=O)c1ccc(NS(=O)(=O)c2cccs2)cc1)Nc1nc2c(F)c(F)c(F)cc2s1 | . | . | . | 21.5* | . | -25.8 | -24.6
COC(=O)c1cc2c(s1)-c1cc(F)ccc1OC2 | 3.5 | 3.0 | -0.9 | 16.2* | 3.2 | 0.4 | -9.0
O=C(CN1C(=O)COc2ccc(Cl)cc21)Nc1ccccn1 | 4.4 | 2.6 | -1.8 | -3.0 | 3.7 | . | .
CCOc1c2ccccc2nn1CCO | -0.5 | -0.3 | . | 28.7* | 8.8 | . | -76.6
CCOC(=O)C1Nc2ccccc2C2c3ccccc3CC12 (stereo not drawn) | 6.4 | 4.1 | 4.7 | 30.0* | -9.9 | . | 29.4*
O=C(Oc1ccc2c(c1)OCC2=O)c1ccccc1 | -0.3 | -2.4 | -0.3 | 18.9* | -0.2 | -17.9 | 23.1*
COc1ccc(-c2cc(CC3(C(=O)O)CCN(C(=O)OC(C)(C)C)CC3)on2)c(OC)c1 | -2.4 | 0.4 | 1.1 | -2.9 | 0.8 | . | .
Cc1sc2ncn(CC(=O)NCC(=O)N3CCN(c4ccccc4F)CC3)c(=O)c2c1C | 6.0 | 6.3 | 1.0 | 19.4* | 5.7 | . | -29.1
Cc1ccc(S(=O)(=O)CNC(=S)c2ccc3ccccc3c2)cc1 | 10.7 | 1.5 | -0.3 | 19.9* | -1.6 | 0.8 | 12.4
COc1cc(C(=O)NCC(=O)N2CCN(S(=O)(=O)c3ccccc3)CC2)cc(OC)c1OC | -3.2 | -0.2 | -1.8 | 5.9 | 0.9 | . | .
CCOC(=O)C1=CNS(=O)(=O)NC1c1ccc(C)cc1 (stereo not drawn) | . | . | . | 0.8 | . | . | .
c1ccc(-c2csc(CN3CCCCC3)n2)cc1 | . | . | . | -12.2 | . | . | .
Cc1ccc(/C=C/C(=O)O)cc1S(=O)(=O)NC1CCS(=O)(=O)C1 (stereo not drawn) | 3.1 | 5.4 | -1.1 | 15.2* | -2.5 | -0.6 | -5.2
COc1ccc(C(=O)N2CCCCC2c2cc(C(=O)Nc3cccc(C#N)c3)no2)cc1 (stereo not drawn) | . | . | . | -4.7 | . | . | .
Nc1ccc2c(O)cc(S(=O)(=O)O)cc2c1 | . | . | . | 136.9* | . | . | 3.1
SMILES | MCL1 BIM primary | Bcl-xL primary | MEX-5 binding | E coli Lon inh | GLD-1 TGE inh | EBV gp42 inh | E coli Lon conf
Cc1ccsc1C(=O)N1CCN(c2ncc(C(F)(F)F)cc2Cl)CC1 | 5.1 | 1.9 | 1.6 | 22.8* | 2.9 | . | -6.2
O=C(Nc1ccn(CCCNCc2cccc3ccccc23)c(=O)n1)OCc1ccccc1 | . | . | . | 12.7* | . | . | -8.3
CCCCCCc1cc2cc(S(=O)(=O)c3ccc(Cl)cc3)c(=O)oc2cc1O | -3.0 | 1.2 | -1.2 | -6.9 | 29.8 | -9.6 | .
CCC(=O)c1cn([C@H](CCC(OC)OC)CC(=O)OC(C)(C)C)cc1CC | -3.8 | 0.1 | 0.5 | 3.4 | 11.9 | . | .
CCOC(=O)C1=C(COC(=O)c2ccco2)NC(=O)NC1CC (stereo not drawn) | -2.7 | 5.7 | . | -18.2 | 1.5 | . | .
CC(OC(=O)c1ccc(CN2CCCC2=O)cc1)C(=O)Nc1ccc(Cl)cc1 (stereo not drawn) | 4.5 | 1.6 | . | 24.4* | 4.0 | . | 59.9*
CN(C(=O)CN1C(=O)NC2(CCc3ccccc32)C1=O)C1CCCCC1 (stereo not drawn) | . | . | . | 5.8 | 6.0 | . | .
CCOc1ccc2nc(COC(=O)c3ccncc3)c(C(=O)c3ccccc3)[n+]([O-])c2c1 | -5.6 | 0.7 | 2.3 | -10.4 | 2.1 | -16.3 | .
O=C(COC(=O)c1ccc(S(=O)(=O)N2CCOCC2)cc1)Nc1ccccc1OC(F)F | . | . | . | -10.0 | 4.5 | . | .
COc1cc(/C=N/NC(=O)c2cc(-c3ccco3)nc3ccccc23)cc(OC)c1O | 11.2 | 5.9 | -1.3 | -4.4 | 2.3 | 6.6 | .
CCCc1n(CC)c2ccccc2[n+]1CC(O)COC1CCCCC1 (stereo not drawn) | -17.4 | -7.9 | 1.3 | -3.5 | 6.6 | -6.9 | .
COc1cccc(C=C2SC(=S)NC2=O)c1 | . | . | . | -7.0 | . | . | .
COC(=O)c1cc(-c2ccccc2)sc1N | -0.1 | 1.0 | -0.2 | -10.9 | 0.5 | -15.6 | .
Cn1cnnc1SCC(=O)NC1CCCN(Cc2ccccc2F)C1 (stereo not drawn) | 0.5 | 2.5 | 1.5 | -6.7 | 1.5 | . | .
CCOC(=O)c1ccccc1NC(=S)N1CCCCC1 | 11.1 | -1.3 | . | 4.2 | -1.9 | -3.4 | .
CC(OC(=O)Cn1cnc2c1c(=O)n(C)c(=O)n2C)C(=O)Nc1ccc(Cl)cc1 (stereo not drawn) | -1.4 | -0.3 | 0.2 | 26.5* | 0.5 | . | -1.6
Cc1cc2cc(CNC(=O)COc3ccccc3)ccc2n1C | 16.7 | 16.9 | -0.1 | 22.7 | 21.1 | -8.9 | .
COc1ccc(CN2C(=O)c3ccccc3C2c2nnnn2-c2ccc3c(c2)OCCO3)cc1 (stereo not drawn) | . | . | . | -1.5 | . | . | .
CCOC(=O)C(=O)N(CC)C1CCS(=O)(=O)C1 (stereo not drawn) | 6.2 | 4.8 | . | 17.1* | -0.2 | -8.3 | -5.7
COc1ccc(/C=C/c2nc(-c3ccccc3O)n[nH]2)cc1OC | 10.5 | 6.9 | . | 2.6 | 9.2 | 19.9 | .
O=C(Cn1sc2ccccc2c1=O)NC12CC3CC(CC(C3)C1)C2 | 39.4 | 21.6 | 2.4 | 16.1* | 1.1 | -29.1 | 5.4

Screening results: PubChem, several laboratories
